# Experimental data: PubChem BioAssay AID977606 (Broad Institute, 2014)
# Out of some 1,500 compounds screened, about 430 (29%) were called active. The rule behind the calls is not given here. These entries were drawn from the full list. Measured potencies and affinities stand elsewhere.
# Assay: glucose-independent GLuc insulin release activation – cell-based, INS-1E, Gaussia luciferase, luminescence, cherry-pick, counter-screen for glucose-dependent insulin secretion activators, dose response (AID 977606)
# Conditions: INS-1E Gaussia luciferase insulin secretion, no glucose, 100% = twice neutral-control luminescence; series mostly up to 35 µM
row,Compound,outcome
1,COc1ccc(S(=O)(=O)N2CCCCC2)cc1NC(=O)C1CCCC1,inactive
2,CN1CCN(c2ccc(NC(=O)c3ccc(Oc4ccccc4)cc3)cc2)CC1,inactive
3,N#Cc1cnn2c(C(F)(F)F)cc(-c3ccccc3)nc12,inactive
4,CCCCc1nnc2c(N(C)S(=O)(=O)c3ccccc3)nc3ccccc3n12,inactive
5,O=C(CCn1nc(-c2ccc(Cl)cc2)ccc1=O)NCCCN1CCCCCC1,inactive
6,COc1ccc(-n2c3c(c(=O)[nH]c2=O)C(NS(=O)(=O)c2ccc(Cl)cc2)(C(F)(F)F)C(=O)N3)cc1 (stereo unspecified),inactive
7,Cc1cc(-c2ccc(Cl)cc2)n2nc(C)cc2n1,inactive
8,O=C(NCCc1ccccc1)c1cc(-c2ccc3c(c2)OCO3)on1,inactive
9,CCOc1ccc(CCNC(=O)c2cc(C)on2)cc1OCC,inactive
10,CCOc1cccc2cc(C(=O)Nc3cc(C)on3)c(=O)oc12,inactive
11,CC(=O)Cc1nsc(NC(=O)c2ccc(-c3cccc(Cl)c3)o2)n1,inactive
12,CC(=O)c1cccc(NC2c3ncccc3C(=O)N2Cc2ccco2)c1 (stereo unspecified),inactive
13,COC(C)(C)c1cc(C(C)(C)C)nc(N)n1,inactive
14,O=C(O)CCN1c2ccccc2Sc2ccccc21,inactive
15,CC1=NN(C(N)=S)C(=O)C1N=Nc1ccccc1C (stereo unspecified),inactive
16,O=c1cc(-c2cccc(Br)c2)nc(-c2ccccc2F)o1,inactive
17,COc1cccc(-c2nnn(CC(=O)O)n2)c1,inactive
18,C1CCN(CCCNC2C3CC4CC(C3)CC2C4)C1 (stereo unspecified),inactive
19,CC(=O)Nc1nc(CC(C)C)cc(-c2ccco2)c1C#N,inactive
20,CC(C(=O)N1CCC(C(N)=O)CC1)N(c1ccc(Oc2ccccc2)cc1)S(C)(=O)=O (stereo unspecified),inactive
21,COc1ccc(C(=O)NCC(=O)OCC(=O)Nc2ccc(C)c(S(=O)(=O)N(C)C)c2)cc1OC,inactive
22,c1nc(N2CCOCC2)c2c3c(sc2n1)CCCC3,inactive
23,N#CC1=C(N)Oc2nc(-c3ccccc3)[nH]c2C1c1cccnc1 (stereo unspecified),inactive
24,COc1cc(/C=N/NC(=O)C(C)n2nnc3ccccc32)ccc1O (stereo unspecified),inactive

row,Compound,outcome
1,CCC(=O)Nc1ccc(C(=O)N/N=C/c2cccnc2)cc1,inactive
2,COc1ccc(N2CCN(S(=O)(=O)c3ccc(-c4cc(C)no4)s3)CC2)cc1,inactive
3,Cc1ccc(S(=O)(=O)N2CCN(C(=O)COC(=O)c3ccc(O)cc3)CC2)c(C)c1,inactive
4,Cc1ccc(C(C)C)c(OCCNCCc2ccccc2)c1,inactive
5,Cc1nn(-c2ccccc2)c2c1C(O)CC(C)(C)C2 (stereo unspecified),inactive
6,CC/C(O)=C1\C(=O)CC(c2ccccc2)CC1=NC(C)C (stereo unspecified),inactive
7,CCc1ccc(OCC(=O)NC(=S)Nc2ccc(C)cc2C)c(Br)c1,inactive
8,COc1ccc(CCNC(=O)COC(=O)c2cncc(Br)c2)cc1OC,inactive
9,CCOC(=O)C1=NN(C(=O)Nc2cccc(C(F)(F)F)c2)C2C(=O)N(c3cccc(C(F)(F)F)c3)C(=O)C12 (stereo unspecified),inactive
10,C[C@@H]1CC2=C(C(=O)OC(C)(C)O2)[C@H](c2ccc(Cl)cc2)O1,inactive
11,Cn1c(=O)c(=O)n(C)c2cc(S(=O)(=O)N3CCN(c4ccc(F)cc4)CC3)ccc21,inactive
12,COc1ccc(C2=NOC(C(=O)NCc3ccccn3)C2)cc1OC (stereo unspecified),inactive
13,COc1ccc(-c2cnc(N)nc2-c2ccc(OC)cc2)cc1,inactive
14,CCOc1ccc(CCNC(=O)COC(=O)c2cccnc2SC)cc1OCC,inactive
15,CC(C)c1ccc2oc(=O)cc(CN3CCCCC3)c2c1,inactive
16,CC1=C(C(=O)N2CCOCC2)CC(CC(=O)NCCCN(C)C)C(=O)N1CCCN1CCCC1=O (stereo unspecified),inactive
17,COc1ccc(CCN=C(N)NS(=O)(=O)c2ccc(C)c(C)c2)cc1OC,inactive
18,CC1CC(C)CN(CC(O)COCc2ccccc2F)C1 (stereo unspecified),inactive
19,O=C(N1CCOCC1)N1CCN(c2ccccn2)CC1,inactive
20,CCN(Cc1ccncc1)C(=O)c1cccc(S(=O)(=O)N2CCCCC2)c1,inactive
21,COc1ccc(N2CCN(C(c3cccs3)C(C)NC(=O)C(=O)N3CCOCC3)CC2)cc1 (stereo unspecified),inactive
22,CN(Cc1ccc(OCC(O)CN(C)Cc2ccccc2)cc1)Cc1nccn1C (stereo unspecified),inactive
23,O=C(NNC1CCN(Cc2ccccc2)CC1)c1ccccc1,inactive
24,CC(NC1CCN(Cc2ccccc2)CC1)c1ccc(F)cc1 (stereo unspecified),inactive

row,Compound,outcome
1,CC(Oc1ccccc1Cl)C(=O)Nc1ccc(S(=O)(=O)Nc2nccs2)cc1 (stereo unspecified),inactive
2,CCNc1nc(NC(C)CC)nc(ON=C(C)C)n1 (stereo unspecified),inactive
3,Cc1cc(=O)oc2c3c(cc(OCC(=O)NC(C)C)c12)OC(C)(C)CC3,inactive
4,O=C(O)COc1ccc2c3c(c(=O)oc2c1)CCC3,inactive
5,O=c1[nH]c2ccccc2nc1-c1nnnn1C1CCCC1,inactive
6,CCOc1ccc(OCCC(=O)N(CC)CC(=O)NCc2cccs2)cc1,inactive
7,CC(O)c1nc2ccccc2n1C1CCCCC1 (stereo unspecified),inactive
8,COc1ccc(N2C(=O)CC(Sc3nc(C)cc(C)c3C#N)C2=O)cc1 (stereo unspecified),inactive
9,O=C(Nc1ccccc1Oc1ccsc1C(=O)O)c1ccccc1F,inactive
10,COc1cc(C(=O)Nc2cc(C(F)(F)F)ccc2N2CCOCC2)ccc1OCC(=O)N1CCOCC1,inactive
11,Cc1cc(C)nc(NC(N)=NCCc2c[nH]c3ccccc23)n1,inactive
12,CCOC(=O)c1[nH]cnc1C(=O)NC(C)C,inactive
13,O=C1c2[nH]nc(-c3ccccc3)c2C(c2ccccc2)N1c1ccccc1 (stereo unspecified),inactive
14,NS(=O)(=O)c1ccc(CNC(=O)c2cc(S(=O)(=O)N3CCOCC3)ccc2N2CCCC2)cc1,inactive
15,CCOc1ccc2oc(=O)cc(CN3CCOCC3)c2c1,inactive
16,Cc1cccc(NC(=O)c2ccc(OCc3c(C)noc3C)cc2)c1C,inactive
17,CCCNC(=O)c1ccccc1NC(=O)COc1ccc(OC)cc1,inactive
18,COc1ccc(Nc2nc(NCc3cccs3)nc3ccsc23)cc1OC,inactive
19,COc1ccc(C(=O)/C=C2\NCCc3cc(OC)c(OC)cc32)cc1OC,inactive
20,COC(=O)c1ccc(OC)c(OC2CCCC2)c1,inactive
21,Cc1cccc2nc(-c3ccco3)c(Nc3ccccc3)n12,inactive
22,Cc1ccc(C(=O)c2sc(Nc3ccccc3)c(C#N)c2N)cc1,inactive
23,CNc1ccc2ncc(-c3ccc(OC)c(OC)c3)n2n1,inactive
